Results from PubChem BioAssay (NCI).
This is part of a sample that, as a whole, favours compounds with a hit. Of some 83,000 tested, about 20% had one in any assay.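 48-hour exposure, single concentration, 96-well plates; percent growth endpoint where 0 means no net growth. Active: below 10.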 A number with no mark means an inactive call. The source made the active and inactive calls.

Key:
Test in all cases: NCI-60 one-dose screen, 48 h (100 = growth as untreated, 0 = no growth, -100 = all killed)
Conditions in all cases: 10 µM unless noted
RPMI-8226 leukemia = system: RPMI-8226 leukemia
OVCAR-8 ovarian = system: OVCAR-8 ovarian
OVCAR-5 ovarian = system: OVCAR-5 ovarian
OVCAR-4 ovarian = system: OVCAR-4 ovarian
SK-OV-3 ovarian = system: SK-OV-3 ovarian
IGROV1 ovarian = system: IGROV1 ovarian
OVCAR-3 ovarian = system: OVCAR-3 ovarian
HS 578T breast = system: HS 578T breast
NCI/ADR-RES ovarian = system: NCI/ADR-RES ovarian
T-47D breast = system: T-47D breast
BT-549 breast = system: BT-549 breast
MDA-MB-435 melanoma = system: MDA-MB-435 melanoma
SW-620 colon = system: SW-620 colon
MCF7 breast = system: MCF7 breast
HCT-116 colon = system: HCT-116 colon
KM12 colon = system: KM12 colon
HCC-2998 colon = system: HCC-2998 colon

SMILES	growth (RPMI-8226 leukemia)	growth (OVCAR-8 ovarian)	growth (OVCAR-5 ovarian)	growth (OVCAR-4 ovarian)	growth (SK-OV-3 ovarian)	growth (IGROV1 ovarian)	growth (OVCAR-3 ovarian)	growth (HS 578T breast)	growth (NCI/ADR-RES ovarian)	growth (T-47D breast)	growth (BT-549 breast)	growth (MDA-MB-435 melanoma)	growth (SW-620 colon)	growth (MCF7 breast)	growth (HCT-116 colon)	growth (KM12 colon)	growth (HCC-2998 colon)
Cc1ccc(OCCOCCOCCOCCOCCOc2ccc(C)n(O)c2=S)c(=S)n1O	11.5%	14.1%	41.7%	22.7%	10.2%	15.5%	29.6%	45.8%	1.54% (active)	15.1%	26%	32.6%	27.9%	11.5%	18%	23%	
Cc1cccc(N2C(=O)/C(=C/C(Cl)=C/c3ccc([N+](=O)[O-])cc3)SC2=S)c1C	-13.1% (active)	9.93% (active)	22.8%	19.8%	72.7%	-40.5% (active)	-21.4% (active)	27.8%	7.84% (active)	5.42% (active)	3.15% (active)	10.4%	0.401% (active)	15.2%	-38.8% (active)	19.3%	42%
C=CCn1cc(-c2nc3ccccc3s2)c2cc(-c3ccc4c5c(cccc35)C(=O)N(CCO)C4=O)ccc21	99.3%	91.2%	92.9%	99.6%	107%	77.7%		104%	98.3%	78.1%	99.4%	109%	98.9%	80.2%	96.7%	105%	101%
Cc1ccc2c(c1)nc(C)n2-c1ncnc2c1CC(C)c1cc(O)ccc1N2C (stereo not drawn)	30.3%	40.6%	89%	67.5%	14.1%	51.4%	14.6%	34.7%	25.9%	33.6%	40.8%	3.76% (active)	21.5%	19.8%		35.6%	78.4%
COc1ccc(C(O)c2cc3c(N)c(C(=O)Nc4cccc5ccccc45)sc3nc2C)cc1 (stereo not drawn)		10.9%	21.5%	34.5%	18.3%	9.69% (active)	0.772% (active)	-9.07% (active)	4.32% (active)	44.2%	8.08% (active)	-17.1% (active)	18.8%	11.3%	6.27% (active)	-6.56% (active)	-38.8% (active)
C=CC(CC(c1ccccc1)(c1ccccc1)c1ccccc1)N(CC)CC (stereo not drawn)	38.2%	94%	72.5%	67.5%	72.5%	77%	70.1%	82.1%	66.1%	59.3%	64.4%	79.2%	55.4%	73%	43.9%	58.8%	69%
Cn1c(=O)c2[nH]c(SC/C(=N/O)c3ccc(Br)cc3)nc2n(C)c1=O	59.4%	26.5%	54.8%	7.77% (active)	-33.3% (active)	20.1%	11.8%	31.8%	37.1%	23.1%	28.3%	52%	92.7%	69.1%	28.3%	56.9%	16.8%
COc1cc(-c2ccc[nH]2)[nH]c1/C=C1\N=C(C)C(CC(=O)OCC(C)(C)C)=C1C	-49.6% (active)	-60.8% (active)	-55.1% (active)	-91.5% (active)	-57.3% (active)	-43.4% (active)	-98% (active)	-24.8% (active)	-65.8% (active)		-87.7% (active)	-81.9% (active)	-64.6% (active)	-74.1% (active)	-90.4% (active)	-90% (active)	-81.4% (active)
O=C1C=C(SCCO)C(=O)c2ccccc21	12.9%	28.9%	87.7%	39.1%	105%	68.6%	-3.21% (active)	2.8% (active)	4.12% (active)	-1.68% (active)	-26.5% (active)	-88.3% (active)	-52.6% (active)	-55.1% (active)	-48.5% (active)	83.4%	78.3%
COC(=O)[C@]1(C)CCC[C@]2(C)[C@H]3C[C@@H]4[C@H]5[C@@H]6CC/C(=N\OCC/C(N)=N/O)[C@H]5[C@@]3(CC[C@H]21)CC4(C(C)C)O6	39.1%	73.2%	93.3%	51.6%	89.9%	63.4%	53.1%	66.3%	32.1%	50%	74.9%	82.9%	64.3%	55.9%	52.6%	76%	90.4%
Nc1ncnc2c1N=C(c1ccc(Cl)cc1)CC(c1cccc(Nc3ccnc4cc(Cl)ccc34)c1)N2 (stereo not drawn)	-20.5% (active)	77.9%	111%	70.7%	80.5%	66.7%	80.6%	68.2%	73.1%	85.9%	78.5%	58%	72.2%	19.5%		56.1%	70.4%
COc1cc(/C=C2\C(=O)N(CCCOc3cc(O)c4c(=O)cc(-c5ccccc5)oc4c3)c3ccccc32)cc(OC)c1O	86.7%	84.7%	110%	83.6%	91.6%	77.2%	44.5%	70.4%	64%	44.6%	49.7%	-35.1% (active)	38.4%	48.9%	63.7%	62.2%	82.9%
O=C(Nc1ccc(Nc2ccncc2)cc1)c1ccc(Nc2ccnc3ccc([N+](=O)[O-])cc23)cc1	63.4%	104%	105%	84.4%	89.1%	97%	93.1%	110%	106%	122%	107%	104%	105%	91.9%		90.1%	76.7%
CCCc1cc(=O)oc2c(C(=O)CC(C)C)c(O)c(CC=C(C)C)c(O)c12	-12.6% (active)	22.3%	53.8%	30.5%	23.3%	36.9%	13.6%	28.1%	0.191% (active)	13.5%	1.17% (active)	24.3%	27.4%	7.3% (active)	14.3%	18.9%	11%
O=c1c2ccccc2n(C[C@H]2CO2)c2ccccc12	1.45% (active)	4.1% (active)	-12.7% (active)	7.68% (active)	-13.5% (active)	-52.3% (active)	-19.7% (active)	6.14% (active)	-14.3% (active)	12.6%	-4.38% (active)	-61.5% (active)	0.352% (active)	-4.75% (active)	2.21% (active)	-16.4% (active)	-70% (active)
COc1ccc(C2C3=C(COC3=O)N(CCO)c3cc4c(cc32)OCO4)cc1OC (stereo not drawn)	88.8%	102%	94.7%	88.1%	84.1%	60.9%	43%	92.4%	94.7%	87.5%	80.5%	5.99% (active)	61.6%	64.3%	68.6%	62.4%	74.5%
COC1C(O)CC(OC2CC(OC3CC(O[C@@H]4C(=O)c5c(cc6cc(OC7CC(OC8CC(O)C(O)C(C)O8)C(O)C(C)O7)c(C)c(O)c6c5O)CC4[C@H](OC)[C@@H](O)C(C)=O)OC(C)C3O)OC(C)C2O)OC1C (stereo partly drawn)	7.39% (active)	8.72% (active)	12%	16.9%	22.2%	17.4%	5.36% (active)	21.7%	68.8%	1.23% (active)	-1.59% (active)	5.77% (active)	14.9%	4.58% (active)		14.7%	-50% (active)
O=C1OCC2=C1C(c1ccccc1)c1cc3c(cc1N2CCO)OCCO3 (stereo not drawn)	27.9%	32.5%	37.5%	31.1%	22.4%	17.8%	-56.3% (active)	-9.64% (active)	-26.8% (active)	50.5%	14.1%	-32% (active)	21.1%	8.47% (active)	6.08% (active)	9.35% (active)	0.753% (active)
